PubChem BioAssay (EPA / NIEHS)
Records with an inconclusive call do not appear. Calls of active or inactive are those of the source. How the source made its calls, unless noted: active means hit-call score of the fitted dose curve at least 0.9, where 1 is the maximum; inconclusive means response in the unintended direction; inactive means score below 0.9.

Legend:
[1] = molecular target: Glucocorticoid receptor (Homo sapiens) (UniProt P04150); assay: ATG_GR_TRANS: Attagene TRANS-FACTORIAL HepG2 Assay for human Glucocorticoid Receptor (GR) (AID 2282978); settings: HepG2 Attagene TRANS GR reporter, mRNA transcription;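 further: activators score as hits since higher reporter transcript over DMSO is fitted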
Glucocorticoid receptor (Homo sapiens), sequence (P04150 whole entry, looked up, the tested form may be a part): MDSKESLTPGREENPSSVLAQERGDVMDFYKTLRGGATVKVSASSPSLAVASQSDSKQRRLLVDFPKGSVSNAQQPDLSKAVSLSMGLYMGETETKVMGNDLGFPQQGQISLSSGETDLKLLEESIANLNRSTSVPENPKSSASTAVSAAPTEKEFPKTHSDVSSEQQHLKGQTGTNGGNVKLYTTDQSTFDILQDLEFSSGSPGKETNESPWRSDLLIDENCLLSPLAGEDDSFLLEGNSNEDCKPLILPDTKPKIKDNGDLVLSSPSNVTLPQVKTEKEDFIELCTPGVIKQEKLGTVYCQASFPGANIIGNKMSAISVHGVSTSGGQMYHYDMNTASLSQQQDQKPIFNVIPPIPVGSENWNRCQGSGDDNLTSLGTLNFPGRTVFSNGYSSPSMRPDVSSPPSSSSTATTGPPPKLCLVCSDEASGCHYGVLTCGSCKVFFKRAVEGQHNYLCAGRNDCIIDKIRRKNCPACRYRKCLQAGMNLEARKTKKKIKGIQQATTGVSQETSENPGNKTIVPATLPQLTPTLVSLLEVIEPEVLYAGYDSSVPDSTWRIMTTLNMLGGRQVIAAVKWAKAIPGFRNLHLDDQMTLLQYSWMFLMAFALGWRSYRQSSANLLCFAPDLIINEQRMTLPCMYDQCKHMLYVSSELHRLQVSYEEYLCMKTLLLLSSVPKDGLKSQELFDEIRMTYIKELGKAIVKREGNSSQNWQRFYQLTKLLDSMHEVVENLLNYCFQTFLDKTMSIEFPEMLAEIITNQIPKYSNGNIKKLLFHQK
Summary of the method: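 Transiently transfected HepG2 cells express chimeric NR-GAL4 proteins acting on GAL4-UAS reporter units. Compounds are applied for 24 h. mRNA induction over DMSO is measured by capillary electrophoresis.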

[2] = molecular target: Oxysterols receptor LXR-alpha (Homo sapiens) (UniProt Q13133); assay: ATG_LXRa_TRANS: Attagene TRANS-FACTORIAL HepG2 Assay for human Liver X Receptor alpha (LXRa) (AID 2282980); settings: HepG2 Attagene TRANS reporter, LXRa transactivation
Oxysterols receptor LXR-alpha (Homo sapiens), sequence (Q13133 whole entry, looked up): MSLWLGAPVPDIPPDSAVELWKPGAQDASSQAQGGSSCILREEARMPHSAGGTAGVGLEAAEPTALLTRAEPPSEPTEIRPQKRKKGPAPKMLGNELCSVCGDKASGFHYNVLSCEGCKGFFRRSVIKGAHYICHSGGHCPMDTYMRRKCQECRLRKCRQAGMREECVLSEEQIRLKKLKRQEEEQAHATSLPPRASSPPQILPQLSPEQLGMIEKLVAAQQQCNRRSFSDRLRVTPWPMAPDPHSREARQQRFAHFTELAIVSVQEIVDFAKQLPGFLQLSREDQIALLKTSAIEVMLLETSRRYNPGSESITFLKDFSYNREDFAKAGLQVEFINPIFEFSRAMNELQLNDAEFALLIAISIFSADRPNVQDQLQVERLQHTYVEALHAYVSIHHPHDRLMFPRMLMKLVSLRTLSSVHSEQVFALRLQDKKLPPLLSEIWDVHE
Summary of the method: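 Transient HepG2 transfectants, 24 h dosing, RT-PCR/CE mRNA reporter quantitation; gain-of-signal vs DMSO.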

[3] = molecular target: Oxysterols receptor LXR-beta (Homo sapiens) (UniProt P55055); assay: ATG_LXRb_TRANS: Attagene TRANS-FACTORIAL HepG2 Assay for human Liver X Receptor beta (LXRb) (AID 2282981); settings: HepG2 Attagene TRANS GAL4-LXRb reporter, mRNA
Oxysterols receptor LXR-beta (Homo sapiens), sequence (P55055 whole entry, looked up, the tested form may be a part): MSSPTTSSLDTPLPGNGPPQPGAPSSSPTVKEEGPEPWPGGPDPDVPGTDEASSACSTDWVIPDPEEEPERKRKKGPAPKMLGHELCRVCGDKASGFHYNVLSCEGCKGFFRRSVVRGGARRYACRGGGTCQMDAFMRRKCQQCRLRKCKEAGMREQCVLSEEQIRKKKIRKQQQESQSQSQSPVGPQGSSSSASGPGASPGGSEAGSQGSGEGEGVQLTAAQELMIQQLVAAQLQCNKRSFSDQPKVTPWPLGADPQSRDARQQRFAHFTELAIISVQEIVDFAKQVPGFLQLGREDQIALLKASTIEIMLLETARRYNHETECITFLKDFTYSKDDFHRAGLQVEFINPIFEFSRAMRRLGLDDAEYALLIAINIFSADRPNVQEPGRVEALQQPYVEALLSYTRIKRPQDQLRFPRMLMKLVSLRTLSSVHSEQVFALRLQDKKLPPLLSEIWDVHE
Summary of the method: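 After 24 h chemical treatment of transfected HepG2 cells carrying exogenous NR-Gal4 chimeras, reporter mRNA was quantified by fluorescent RT-PCR and capillary electrophoresis; activity taken as increase over DMSO controls.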

[4] = ATG_M_32_TRANS: Attagene TRANS-FACTORIAL HepG2 Assay for M32 Transcription Factor (Internal Marker) (AID 2282984); settings: HepG2 Attagene TRANS M32 internal marker reporter;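 further: transcript level of a background control reporter unit measured by RT-PCR and capillary electrophoresis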
Summary of the method: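 Internal background reporter in transfected HepG2: after 24 h chemical exposure, RNA reverse-transcribed, reporter cDNA amplified, fluorescently labelled and HpaI-cut, then sized by capillary electrophoresis. Gain of signal fitted against DMSO control.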

[5] = molecular target: Nuclear respiratory factor 1 (Homo sapiens) (UniProt Q16656); assay: ATG_NRF1_CIS: Attagene CIS-FACTORIAL HepG2 Assay for human Nuclear Respiratory Factor 1 (NRF1) Orphan Gene (AID 2282987; active means hit-call score of the fitted dose curve at least 0.9, where 1 is the maximum; inactive means score below 0.9); settings: HepG2 NRF1 cis-element reporter, Attagene multiplex; actives raise or lower the signal
Nuclear respiratory factor 1 (Homo sapiens), sequence (Q16656 whole entry, looked up): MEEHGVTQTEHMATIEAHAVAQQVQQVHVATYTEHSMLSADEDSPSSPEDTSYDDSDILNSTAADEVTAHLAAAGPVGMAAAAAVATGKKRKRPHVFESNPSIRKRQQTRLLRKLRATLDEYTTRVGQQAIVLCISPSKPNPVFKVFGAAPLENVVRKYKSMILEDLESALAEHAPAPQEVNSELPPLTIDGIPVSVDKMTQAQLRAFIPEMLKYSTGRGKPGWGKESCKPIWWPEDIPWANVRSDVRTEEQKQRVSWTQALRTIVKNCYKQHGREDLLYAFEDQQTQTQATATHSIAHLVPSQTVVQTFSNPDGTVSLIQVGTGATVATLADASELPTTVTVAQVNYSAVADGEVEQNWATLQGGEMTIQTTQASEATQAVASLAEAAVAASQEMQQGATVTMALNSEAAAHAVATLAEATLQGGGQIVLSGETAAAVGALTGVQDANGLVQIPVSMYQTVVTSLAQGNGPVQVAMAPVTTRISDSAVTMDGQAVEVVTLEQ
Summary of the method: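 Reporter mRNA induction or loss in HepG2 cells after 24 h dosing; cis-regulated reporter constructs report endogenous transcription-factor activity. Quantified by RT-PCR/capillary electrophoresis fluorescence, DMSO-referenced.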

[6] = molecular target: Hepatocyte nuclear factor 4-alpha (Homo sapiens) (UniProt P41235); assay: ATG_HNF4a_TRANS: Attagene TRANS-FACTORIAL HepG2 Assay for human Hepatocyte Nuclear Factor 4 alpha (HNF4a) (AID 2282982); settings: HepG2 HNF4a transactivation reporter, mRNA readout
Hepatocyte nuclear factor 4-alpha (Homo sapiens), sequence (P41235 whole entry, looked up, the tested form may be a part): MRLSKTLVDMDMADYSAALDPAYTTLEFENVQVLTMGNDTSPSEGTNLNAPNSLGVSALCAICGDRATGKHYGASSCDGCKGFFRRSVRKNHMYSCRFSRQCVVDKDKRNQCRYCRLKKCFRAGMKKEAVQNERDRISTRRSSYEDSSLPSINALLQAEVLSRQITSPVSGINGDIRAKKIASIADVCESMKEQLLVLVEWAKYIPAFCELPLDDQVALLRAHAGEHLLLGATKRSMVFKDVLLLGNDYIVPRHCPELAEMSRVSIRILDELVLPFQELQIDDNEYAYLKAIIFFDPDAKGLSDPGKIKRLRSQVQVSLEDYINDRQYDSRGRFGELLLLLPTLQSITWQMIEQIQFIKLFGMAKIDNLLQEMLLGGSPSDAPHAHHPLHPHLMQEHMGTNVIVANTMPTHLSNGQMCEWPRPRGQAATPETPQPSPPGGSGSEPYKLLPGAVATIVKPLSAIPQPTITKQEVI
Summary of the method: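 Activity of an exogenous HNF4a–Gal4 fusion scored as induced GAL4-UAS reporter transcripts after 24 h chemical exposure of transfected human HepG2 cells. Read-out via RT-PCR with 6-FAM labelling and capillary electrophoresis; rise over DMSO baseline.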

[7] = molecular target: Nuclear receptor subfamily 4 group A member 2 (Homo sapiens) (UniProt P43354); assay: ATG_NURR1_TRANS: Attagene TRANS-FACTORIAL HepG2 Assay for human Nuclear Receptor Related Protein 1 (NURR1) (AID 2282985); settings: HepG2 Attagene TRANS reporter, mRNA readout
Nuclear receptor subfamily 4 group A member 2 (Homo sapiens), sequence (P43354 whole entry, looked up, the tested form may be a part): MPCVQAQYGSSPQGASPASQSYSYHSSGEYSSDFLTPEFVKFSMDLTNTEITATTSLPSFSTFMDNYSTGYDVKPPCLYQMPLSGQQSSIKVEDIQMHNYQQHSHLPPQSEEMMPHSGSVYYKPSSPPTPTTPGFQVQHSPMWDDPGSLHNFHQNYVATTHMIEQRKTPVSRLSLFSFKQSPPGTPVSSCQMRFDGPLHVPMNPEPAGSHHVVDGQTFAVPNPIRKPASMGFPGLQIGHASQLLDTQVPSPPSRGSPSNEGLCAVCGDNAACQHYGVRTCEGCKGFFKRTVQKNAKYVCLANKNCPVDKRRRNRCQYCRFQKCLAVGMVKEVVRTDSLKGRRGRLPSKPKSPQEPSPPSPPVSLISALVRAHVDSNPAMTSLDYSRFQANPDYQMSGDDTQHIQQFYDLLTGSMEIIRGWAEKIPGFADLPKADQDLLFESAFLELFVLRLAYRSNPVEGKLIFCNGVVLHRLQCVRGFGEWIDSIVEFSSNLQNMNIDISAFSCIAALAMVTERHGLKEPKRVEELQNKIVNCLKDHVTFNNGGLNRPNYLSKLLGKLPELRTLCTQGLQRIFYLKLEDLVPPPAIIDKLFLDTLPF
Summary of the method: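 Reporter transcript induction, measured by RT-PCR with fluorescent labelling, HpaI digestion and capillary electrophoresis, after 24 hr dosing of human HepG2 cells transiently expressing an exogenous NR-Gal4 fusion with GAL4-UAS-driven reporters; DMSO as baseline.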

[8] = molecular target: Bile acid receptor (Homo sapiens) (UniProt Q96RI1); assay: ATG_FXR_TRANS: Attagene TRANS-FACTORIAL HepG2 Assay for Farnesoid X Receptor (FXR) (AID 2282979); settings: HepG2 Attagene TRANS FXR-GAL4 reporter transcription;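 further: hits raise reporter mRNA above DMSO so AC50 marks FXR activation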
Bile acid receptor (Homo sapiens), sequence (Q96RI1 whole entry, looked up, the tested form may be a part): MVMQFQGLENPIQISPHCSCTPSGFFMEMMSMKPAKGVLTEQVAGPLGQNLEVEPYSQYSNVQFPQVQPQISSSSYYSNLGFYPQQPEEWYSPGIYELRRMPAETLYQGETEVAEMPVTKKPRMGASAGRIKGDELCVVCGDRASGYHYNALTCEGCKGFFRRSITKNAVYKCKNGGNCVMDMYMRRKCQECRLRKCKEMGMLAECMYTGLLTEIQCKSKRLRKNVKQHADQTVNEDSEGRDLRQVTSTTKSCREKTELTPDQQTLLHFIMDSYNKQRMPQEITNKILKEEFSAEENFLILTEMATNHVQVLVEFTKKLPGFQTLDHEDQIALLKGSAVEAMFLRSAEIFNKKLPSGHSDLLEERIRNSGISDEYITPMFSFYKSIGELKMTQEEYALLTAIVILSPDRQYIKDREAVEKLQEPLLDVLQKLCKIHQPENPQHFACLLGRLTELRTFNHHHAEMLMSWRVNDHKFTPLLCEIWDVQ
Summary of the method: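 Chimeric FXR-GAL4 activity in transiently transfected human HepG2 liver cells is scored as induction of reporter mRNA after 24 h of dosing. Detection uses RT-PCR with fluorescent labelling and capillary electrophoresis, with DMSO serving as baseline.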

[9] = ATG_M_06_TRANS: Attagene TRANS-FACTORIAL HepG2 Assay for M06 Transcription Factor (Internal Marker) (AID 2282983); settings: HepG2 Attagene TRANS M06 internal marker reporter;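 on AC50: potency for rise in reporter mRNA above DMSO baseline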
Summary of the method: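 Human liver HepG2 cells bearing transiently transfected chimeric NR-GAL4 reporter units were treated with chemicals for 24 h. Total RNA was reverse-transcribed, reporter sequences amplified and labelled, then quantified by capillary electrophoresis. Activity was fitted upward relative to DMSO.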

[10] = molecular target: Transcriptional activator Myb (Homo sapiens) (UniProt P10242); assay: ATG_Myb_CIS: Attagene CIS-FACTORIAL HepG2 Assay for human Myeloblastosis (Myb) Proto-Oncogene Transcription Factor (AID 2282986; active means hit-call score of the fitted dose curve at least 0.9, where 1 is the maximum; inactive means score below 0.9); settings: HepG2 Attagene CIS-FACTORIAL Myb reporter transcription; actives raise or lower the signal
Transcriptional activator Myb (Homo sapiens), sequence (P10242 whole entry, looked up): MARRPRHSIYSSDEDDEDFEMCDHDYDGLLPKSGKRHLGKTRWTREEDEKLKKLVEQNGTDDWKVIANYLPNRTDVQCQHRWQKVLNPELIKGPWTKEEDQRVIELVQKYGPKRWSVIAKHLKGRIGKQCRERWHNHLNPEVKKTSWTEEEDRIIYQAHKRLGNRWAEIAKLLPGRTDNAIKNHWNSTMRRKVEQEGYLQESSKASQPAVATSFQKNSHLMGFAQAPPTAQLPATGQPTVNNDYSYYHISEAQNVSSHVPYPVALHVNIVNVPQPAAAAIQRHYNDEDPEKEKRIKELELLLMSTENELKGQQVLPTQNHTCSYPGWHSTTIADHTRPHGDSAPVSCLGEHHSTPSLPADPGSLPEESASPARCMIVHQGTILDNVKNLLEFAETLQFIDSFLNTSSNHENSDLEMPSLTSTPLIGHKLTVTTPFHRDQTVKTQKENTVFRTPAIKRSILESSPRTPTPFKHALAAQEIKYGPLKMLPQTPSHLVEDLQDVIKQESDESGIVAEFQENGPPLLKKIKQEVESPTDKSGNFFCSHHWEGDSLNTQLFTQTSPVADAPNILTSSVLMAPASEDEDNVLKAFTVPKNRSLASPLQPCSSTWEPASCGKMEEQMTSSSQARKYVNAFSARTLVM
Summary of the method: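 Using HepG2 liver cells bearing transiently transfected cis-promoter reporter constructs, the assay measures induction or loss of reporter mRNA after 24 hours of dosing. Detection used fluorescently labeled RT-PCR products separated by capillary electrophoresis.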

Measured: AC50

COc1ccc(/C=C/S(=O)(=O)NC(=O)c2ccc(C)cc2Cl)cc1
inactive: [1] | [2] | [3] | [4] | [5]

CCCCC(CC)COC(=O)CCCCCCCCC(=O)OCC(CC)CCCC (centres undefined)
inactive: [1] | [2] | [3] | [6] | [4] | [7] | [5]

Oc1ccc2c(c1)-c1ccccc1C2
inactive: [1] | [8] | [6] | [9] | [4] | [10] | [5]

COc1ccc(-n2nc(C(F)F)cc2-c2ccc(S(C)=O)cc2)cc1 (centres undefined)
inactive: [1] | [2] | [3] | [6] | [4] | [10] | [5]

COc1cccc(-c2ccc(/C=C\CN3CCCCCC3)cc2Cl)c1
inactive: [1] | [8] | [2] | [3] | [6] | [9] | [7] | [10] | [5]

CC(O)CN(CCN(CC(C)O)CC(C)O)CC(C)O (centres undefined)
inactive: [1] | [2] | [7] | [10] | [5]

O=C1CCC(N2C(=O)c3ccccc3C2=O)C(=O)N1 (centres undefined)
inactive: [1] | [2] | [9] | [4] | [7] | [5]

CC(C)=CCC/C(C)=C\CO
inactive: [1] | [8] | [3] | [9] | [4] | [7] | [5]

CCOC(=O)c1ccc(C2CCC(NC[C@H](O)COc3ccc(O)c(NS(C)(=O)=O)c3)CC2)cc1 (some centres undefined)
active: [8] 33 µM | [9] 62.3 µM | [10] 55.5 µM
inactive: [1] | [4] | [5]

Cn1cnc([N+](=O)[O-])c1Sc1ncnc2nc[nH]c12
inactive: [1] | [2] | [3] | [6] | [9] | [10] | [5]

Nc1nc2ncc(CNc3ccc(C(=O)N[C@@H](CCC(=O)O)C(=O)O)cc3)nc2c(=O)[nH]1
inactive: [1] | [2] | [3] | [10] | [5]

Cc1[nH]cnc1C[C@H]1CCc2c(C)c3ccccc3n2C1=O
inactive: [1] | [8] | [2] | [3] | [9] | [4] | [7]
active: [5] 13.1 µM

CCCN(C1CCN(C(=O)C2CCNCC2)CC1)[C@@H]1CCc2ccc(OC)cc2C1
inactive: [1] | [2] | [3] | [6] | [4] | [7] | [10] | [5]

CN(C)c1ccc(N=NS(=O)(=O)O)cc1
inactive: [1] | [2] | [3] | [9] | [10] | [5]

O=C(O)c1cc(N=Nc2ccc(S(=O)(=O)Nc3ccccn3)cc2)ccc1O
inactive: [1] | [2] | [6] | [4] | [10] | [5]

COCCOc1cc2cc(C(=O)NC3CCN(C(C)C)CC3)n(CC(=O)Nc3ccc(Cl)cn3)c2cn1
inactive: [1] | [8] | [2] | [6] | [9] | [4] | [10] | [5]

COCCOCCOCCOC
inactive: [1] | [2] | [6] | [9] | [4] | [7] | [5]

COc1ccc2sc(C(=O)Nc3nnn[nH]3)c(OC(C)C)c2c1
inactive: [1] | [8] | [9] | [4] | [7] | [10] | [5]

CC/C(=C\C(=N/O)C(N)=O)C(C)[N+](=O)[O-] (centres undefined)
inactive: [1] | [2] | [4] | [5]

CC(C)CCCCCCCOC(=O)CCCCC(=O)OCCCCCCCC(C)C
inactive: [1] | [2] | [6] | [4] | [5]

C1=CCCC=CCCC=CCC1
inactive: [1] | [8] | [9] | [10] | [5]

Cn1c(=O)cc(Oc2ccc(F)cc2F)c2cnc(NCC(C)(C)O)nc21
inactive: [1] | [8] | [2] | [3] | [6] | [9] | [4]
active: [5] 51.6 µM

CNCc1ccc(NC(=O)c2c[nH]c3c2C(=O)CCC3)cc1
inactive: [1] | [2] | [3] | [6] | [9] | [4] | [7] | [5]

CCOc1cccc(-n2cc(C(=O)N3CCN(c4cc(C(=O)O)c5ccccc5c4)CC3)nc2-c2ccc(C)cc2)c1
inactive: [1] | [8] | [9] | [4]
active: [7] 45 µM | [5] 22.7 µM

CC(C)=CCCC(C)=CC=O
inactive: [1] | [2] | [6] | [9] | [4] | [10] | [5]
active: [7] 100 µM

CC[C@H](C)C(=O)O[C@H]1C[C@@H](C)C=C2C=C[C@H](C)[C@H](CC[C@@H]3C[C@@H](O)CC(=O)O3)[C@H]21
inactive: [1] | [8] | [2] | [6] | [9] | [4] | [7] | [10] | [5]

CC(C)c1cccc(C(C)C)c1N1C(=O)c2ccc(O)cc2C1=O
active: [8] 19.8 µM | [5] 152 µM
inactive: [1] | [3] | [4] | [7]

O=C(CCCCCCCCc1cccnc1)N1CCC(C=C(c2ccccc2)c2ccccc2)CC1
inactive: [2] | [9] | [4] | [7] | [5]
active: [1] 100 µM

CCCCCCc1ccc(O)cc1O
inactive: [1] | [2] | [9] | [7] | [5]

CC1(C)C(=O)N(Br)C(=O)N1Br
inactive: [8] | [6] | [9] | [7] | [5]

CC1=CC(=O)CC(C)(C)C1
inactive: [1] | [9] | [5]

CC[C@H]1CC[C@H](NCc2cc3c(cc2OC)[C@H]2C[C@H]2C(=O)N3C)[C@H](c2ccccc2)N1
inactive: [1] | [3] | [6] | [9] | [7] | [10] | [5]

CC(C)=CCC/C(C)=C/CO
inactive: [1] | [9] | [5]

Fc1ccccc1[C@@H](F)COC1CCC(Nc2ncnc3[nH]ncc23)CC1 (some centres undefined)
inactive: [6] | [4] | [7] | [10]
active: [8] 25.6 µM | [5] 9.56 µM

Cc1ccc(N)cc1O
inactive: [1] | [6] | [9] | [5]

Nc1cccc(N)c1
inactive: [8] | [3] | [9] | [7] | [5]

C1N2CN3CN1CN(C2)C3
inactive: [2] | [3] | [6] | [9] | [7] | [10] | [5]

Cc1ccc(O)cc1
inactive: [1] | [9] | [5]
